Test results published in PubChem BioAssay AID1159580 (chemical genetic matrix, 2015).
Values joined by “and” are separate entries in the source; they are usually repeats but may differ in a detail not shown here. Identical values can stand only once. The whole screen tested about 5,500 compounds, of which about 2,000 (36%) were called active. Another 18% or so got no clear call; they are omitted. No stated cut-off is given here; in the data, active means normalized growth mostly below about 0.91 (no sharp cut-off); inconclusive means no clear call, values can overlap the other calls; inactive means mostly above about 0.92. The list shows a part of the results.

Experiment: chemical genetic growth profiling, strain panel (AID 1159580);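 further: tested at 20 µM; growth read once vehicle control cultures reached saturation at 30 °C; 1 = growth at the plate median or of vehicle wells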
Settings: S. cerevisiae deletion strains, growth OD

Measured: normalized growth

O=C1C(O)=C(O)C(=O)C(O)=C1O
inactive: locus YAL013W, strain DEP1, stronger effect = lower value 0.983 | locus YAL021C, strain ccr4, stronger effect = lower value 1 | locus YAL026C, strain drs2, stronger effect = lower value 1.02 | locus YAL030W, strain snc1, stronger effect = lower value 1 | locus YBL061C, strain skt5, stronger effect = lower value 1.03 | locus YBR009C, strain hhf1, stronger effect = lower value 0.992 | locus YBR021W, strain FUR4, stronger effect = lower value 1.01 | locus YBR023C, strain chs3, stronger effect = lower value 1.02 | locus YBR171W, strain sec66, stronger effect = lower value 1.02 | locus YBR229C, strain ROT2, stronger effect = lower value 0.964 | locus YBR231C, strain swc5, stronger effect = lower value 1.02 | locus YBR279W, strain paf1, stronger effect = lower value 1.01 | locus YCL011C, strain gbp2, stronger effect = lower value 0.991 | locus YCL016C, strain dcc1, stronger effect = lower value 1.02 | locus YCL029C, strain bik1, stronger effect = lower value 0.991 | locus YCL061C, strain MRC1, stronger effect = lower value 1.01 | locus YCL069W, strain vba3, stronger effect = lower value 1.03 | locus YCR088W, strain abp1, stronger effect = lower value 1.01 | locus YDL005C, strain med2, stronger effect = lower value 1.01 | locus YDL035C, strain GPR1, stronger effect = lower value 1 | locus YDL040C, strain nat1, stronger effect = lower value 0.997 | locus YDL074C, strain BRE1, stronger effect = lower value 0.968 | locus YDL101C, strain DUN1, stronger effect = lower value 0.965 | locus YDL134C, strain PPH21, stronger effect = lower value 0.983 | locus YDL185W, strain tfp1, stronger effect = lower value 0.959 | locus YDL192W, strain arf1, stronger effect = lower value 0.99 | locus YDR001C, strain nth1, stronger effect = lower value 1 | locus YDR069C, strain doa4, stronger effect = lower value 1.01 | locus YDR101C, strain arx1, stronger effect = lower value 1.01 | locus YDR137W, strain rgp1, stronger effect = lower value 0.984 | locus YDR150W, strain NUM1, stronger effect = lower value 0.968 | locus YDR159W, strain sac3, stronger effect = lower value 0.977 | locus YDR162C, strain NBP2, stronger effect = lower value 0.939 | locus YDR195W, strain ref2 0.999 | locus YDR297W, strain sur2, stronger effect = lower value 1.02 | locus YDR318W, strain mcm21, stronger effect = lower value 1.03 | locus YDR334W, strain swr1, stronger effect = lower value 1.01 | locus YDR335W, strain msn5, stronger effect = lower value 1.01 | locus YDR388W, stronger effect = lower value 0.991 | locus YDR392W, strain spt3, stronger effect = lower value 1.04 | locus YDR502C, strain sam2, stronger effect = lower value 0.996 | locus YEL003W, strain gim4, stronger effect = lower value 1.02 | locus YEL037C, strain rad23, stronger effect = lower value 0.998 | locus YEL061C, strain CIN8 (second series), stronger effect = lower value 1.01 | locus YEL061C, strain CIN8, stronger effect = lower value 0.987 | locus YER015W, strain faa2, stronger effect = lower value 1.01 | locus YER016W, strain bim1, stronger effect = lower value 1.01 | locus YER110C, stronger effect = lower value 0.986 | locus YER111C, strain swi4, stronger effect = lower value 0.991 | locus YER155C, strain BEM2 (second series), stronger effect = lower value 1.01 | locus YER155C, strain BEM2, stronger effect = lower value 1 | locus YER167W, strain BCK2, stronger effect = lower value 1.01 | locus YFR010W, strain ubp6, stronger effect = lower value 1 | locus YGL078C, strain dbp3, stronger effect = lower value 0.977 | locus YGL086W, strain mad1, stronger effect = lower value 1.02 | locus YGL167C, strain pmr1, stronger effect = lower value 1 | locus YGL173C, strain kem1, stronger effect = lower value 1.01 | locus YGL227W, strain vid30, stronger effect = lower value 1.01 | locus YGL240W, strain doc1, stronger effect = lower value 1.02 | locus YGL248W, strain PDE1, stronger effect = lower value 0.974 | locus YGL253W, strain hxk2, stronger effect = lower value 1 | locus YGR078C, strain PAC10, stronger effect = lower value 0.971 | locus YGR135W, strain pre9, stronger effect = lower value 0.968 | locus YGR229C, strain SMI1, stronger effect = lower value 0.969 | locus YGR252W, strain gcn5, stronger effect = lower value 1.04 | locus YHR013C, strain ard1, stronger effect = lower value 1.03 | locus YHR027C, strain rpn1, stronger effect = lower value 1.02 | locus YHR030C, strain SLT2, stronger effect = lower value 1 and 0.988 | locus YHR079C, strain IRE1 (second series), stronger effect = lower value 1 | locus YHR079C, strain IRE1, stronger effect = lower value 0.973 | locus YHR094C, strain hxt1, stronger effect = lower value 0.984 | locus YHR129C, strain ARP1, stronger effect = lower value 0.994 | locus YHR142W, strain chs7, stronger effect = lower value 1.02 | locus YHR200W, strain rpn10, stronger effect = lower value 1 | locus YIL066C, strain RNR3, stronger effect = lower value 0.977 | locus YIL073C, strain SPO22, stronger effect = lower value 1.07 | locus YIL125W, strain kgd1, stronger effect = lower value 0.967 | locus YIR030C, strain dcg1, stronger effect = lower value 0.993 | locus YJL092W, strain hpr5, stronger effect = lower value 1.01 | locus YJL095W, strain BCK1 (second series), stronger effect = lower value 1.02 | locus YJL095W, strain BCK1, stronger effect = lower value 0.991 and 0.993 | locus YJL115W, strain asf1, stronger effect = lower value 1 | locus YJL129C, strain trk1, stronger effect = lower value 1.03 | locus YJL134W, strain LCB3, stronger effect = lower value 0.995 | locus YJL154C, strain vps35, stronger effect = lower value 1.02 | locus YJL164C, strain tpk1, stronger effect = lower value 1 | locus YJL166W, strain qcr8, stronger effect = lower value 1.01 | locus YJL168C, strain set2, stronger effect = lower value 0.996 | locus YJL187C, strain SWE1 (second series), stronger effect = lower value 0.961 | locus YJL187C, strain SWE1, stronger effect = lower value 1.01 | locus YJR043C, strain POL32, stronger effect = lower value 1.03 | locus YJR066W, strain TOR1, stronger effect = lower value 0.941
